Data on 50 compounds can be found in PubChem BioAssay AID686978 (National Center for Advancing Translational Sciences (NCATS), 2013).

In all, about 420,000 compounds went through this assay and about 64,000 (15%) were called active. Roughly 27% stayed inconclusive and do not appear here. A selection follows. A number with no mark means an inactive call. Calls come from the whole dose curve; as a rule, active = well fitted inhibition curve with a large enough effect; inconclusive = small, poorly fitted or top-dose-only effect; inactive = flat fitted curve, though single readings scatter.
% is set by controls: 0 for no effect and ±100 for the full control effect; potency is the fitted concentration of half-maximal effect.

The assay can be described thus: qHTS for Inhibitors of human tyrosyl-DNA phosphodiesterase 1 (TDP1): qHTS in cells in absence of CPT. Note: nearly all actives have a fitted effect of over 55% in size. Conditions: DT40 Tdp1-/- hTDP1 cells, no CPT, ATP luminescence, 48 h; activity change, negative = growth inhibition: at 46.2 µM (top of the series). In outline:
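Growth of hTDP1-complemented DT40 Tdp1-knockout cells is measured by ATP luminescence after at least 48 hr compound exposure at 37 °C, with DMSO substituting for the 20 nM CPT used in the parallel screen.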
In the case of `Cc1nc2nc(CSc3nc4ccccc4s3)cc(=O)n2[nH]1`, the “activity change, negative = growth inhibition” value is -12%. As for `c1ccc(C2CNCc3c2ccc2ccccc32)cc1` (stereo not given), the Potency was 16.4 µM (active). Take `O=C(O)c1ccc(/C=C2\SC(=S)N(NC(=O)c3ccc(Br)cc3)C2=O)cc1`: the “activity change, negative = growth inhibition” value is -2.08%.

As to `O=S(=O)(O)c1nc2ccccc2n1Cc1ccc(Cl)cc1Cl`, the “activity change, negative = growth inhibition” value was -26.9%. Same read-out and setting: under `CC1(NC(=O)CCS(=O)(=O)c2ccc(Cl)cc2)CCS(=O)(=O)C1` (stereo not given) stands 16.3%.

Consider `CCCNC(=O)C1(C)CCN(Cc2csc(-c3ccc(Cl)cc3)n2)C1` (stereo not given), for which the Potency is 16.4 µM (active). As to `CC(C)(C)c1ccc(C(=O)NCc2ccco2)cc1`, the “activity change, negative = growth inhibition” value is -25.6%. As to `Cc1ccc(-c2cc(C(=O)N/N=C/C=C/c3ccccc3)n[nH]2)o1`, the “activity change, negative = growth inhibition” value is -12.2%. Regarding `Cn1c(=O)[nH]c(=O)c2c1nc(N1CCN(C(c3ccccc3)c3ccccc3)CC1)n2CCO`, the Potency was 16.4 µM (active).

On to `COCC1CCCN(Cc2ccc3c(c2)CN(C(=O)c2ccnn2C)CCO3)C1` (stereo not given), for which the “activity change, negative = growth inhibition” value was -5.47%. Regarding `Cc1ccc(NC(=O)Cn2cnc3nc4c(cc3c2=O)CCCC4)cc1Cl`, the “activity change, negative = growth inhibition” value is 2.29%. The same measure, in the same setting: for `CCC(c1nnnn1C1CCCC1)N1CCN(C(=O)c2ccco2)CC1` (stereo not given) the value was 1.8%; for `CCc1ccc(N2CC(C(=O)Nc3ccc(S(=O)(=O)Nc4nccs4)cc3)CC2=O)cc1` (stereo not given), -3.73%. Same read-out and setting: under `COc1ccc(C(C)=O)cc1COC(=O)Cn1cnc2ccccc2c1=O` stands -0.295%; under `CCOc1ccc(NC(=S)N2CCC(NC(=O)c3ccccc3)CC2)cc1`, -23.6%; under `Cc1cc(=O)n2nc(N3CCCC3C(=O)NCCCN3CC(C)CC(C)C3)sc2n1` (stereo not given), -6.94%. Turning to `Cc1noc(/C=C/N(C)C)c1S(=O)(=O)N1CCCC(C(=O)NCc2ccco2)C1` (stereo not given), the “activity change, negative = growth inhibition” value is 1.87%. Turning to `CCNS(=O)(=O)c1ccc(CCC(=O)N2CCN(c3cc(Cl)ccc3C)CC2)cc1`, the Potency is 11.6 µM (active). As for `CN(CC(=O)Nc1ccc(F)c(F)c1F)C(=O)C1CC(=O)N(C2CCCC2)C1` (stereo not given), the “activity change, negative = growth inhibition” value was -24.1%. `CCC1C(=O)c2ccccc2N(C)C1=O` (stereo not given): the “activity change, negative = growth inhibition” value was -14.1%.

For `COc1cc(OC)c(N2CC(C(=O)Nc3cc(Cl)ccc3N3CCOCC3)CC2=O)cc1Cl` (stereo not given), the Potency is 3.66 µM (active).

Take `COc1ccc(Cn2c(-c3ccc(Cl)cc3)c[n+]3ccccc23)cc1`: the Potency was 1.16 µM (active). Take `CC(C)c1ccc(NS(=O)(=O)c2cn(C)c(=O)n(C)c2=O)cc1`: the “activity change, negative = growth inhibition” value is -14.9%. Same read-out and setting: under `Cc1oc(-c2cccc(NC(=O)c3ccccc3)c2)nc1CNC(=O)c1cnc2ccccn2c1=O` stands -2.25%; under `CC(=O)c1cccc(NC(=S)N2CCN(S(C)(=O)=O)CC2)c1`, 2.42%. Consider `CCSC1(SCC)N=C(N)C2(C#N)C(c3ccccc3)NC(C)=CC12C#N` (stereo not given), for which the “activity change, negative = growth inhibition” value was -15%. As for `Cc1ccc(CNC(=O)c2ccc(CS(=O)Cc3cccc(Cl)c3)o2)cc1` (stereo not given), the “activity change, negative = growth inhibition” value was -6.34%. Take `O=C(OCC(=O)N1CCCC1=O)c1cc(S(=O)(=O)N2CCOCC2)ccc1Cl`: the “activity change, negative = growth inhibition” value was -4.83%. Same read-out and setting: under `CCc1ccc(NC(=O)C(C)OC(=O)/C=C/c2cccc([N+](=O)[O-])c2)cc1` (stereo not given) stands 7.8%. As to `COc1ccc(N2CCN(C(=O)CNS(=O)(=O)c3ccc(C)c(C)c3)CC2)cc1`, the “activity change, negative = growth inhibition” value was -16.1%. With `c1ccc(Cc2cc[n+](Cc3ccccc3)cc2)cc1`, the Potency is 20.6 µM (active). For the compound `Cc1ccc(S(=O)(=O)N2CCN(C(=O)COC(=O)/C=C/c3cccc(Cl)c3)CC2)c(C)c1`, the Potency is 23.1 µM (active).

On to `CCN1C[C@@H]2[C@@H]3C(=O)N(Cc4ccccc4)C(=O)[C@@H]3[C@](C)(C1=O)N2C(=O)c1ccc(C(C)(C)C)cc1`, for which the “activity change, negative = growth inhibition” value was -28%. Still for that read-out and setting: under `Nc1c(C(=O)OCC(=O)Nc2ccc(OC(F)F)cc2)[nH]c(=O)[nH]c1=O` stands 2.04%; under `COC(=O)Cc1ccc(NC(=S)NCc2ccccc2)cc1`, -29.3%. In the case of `O=C(c1ccccc1)c1ccc(OC(=O)N2CCCC2)cc1`, the “activity change, negative = growth inhibition” value was -25%.

Take `O=C(Nc1ccc(S(=O)(=O)N2CCOCC2)cc1)c1ccc2ncsc2c1`: the “activity change, negative = growth inhibition” value is 2.34%. Same read-out and setting: for `Cc1nc(Cl)c(C#N)c2c1CCCC2` the value was -8.66%. Take `CCOC(=O)C1CCCN(C(=O)Cn2ncc3c(C)n(Cc4ccc(F)cc4)c(C)c3c2=O)C1` (stereo not given): the Potency was 16.4 µM (active). Consider `COc1ccc(C/C(C)=N/NC(=O)c2cc(C)oc2C)cc1`, for which the “activity change, negative = growth inhibition” value is -17.1%. Still for that read-out and setting: under `CCCCn1c(N)c(N(CCC(C)C)C(=O)CC2OC(=O)c3ccccc32)c(=O)[nH]c1=O` (stereo not given) stands -1.23%; under `CN(CCN1CCOCC1)Cc1nc(-c2ccc3c(c2)OCO3)no1`, 2.13%. As for `Cn1ccnc1SCC(=O)Nc1ccc2c(c1)OCCO2`, the “activity change, negative = growth inhibition” value was 17%.

In the case of `CN1c2ccc(Cl)cc2-c2nc(SCC(=O)Nc3cc(F)ccc3F)ncc2S1(=O)=O`, the Potency is 23.1 µM (active). Take `N#C/C(=C1/CCCN1)c1ccccn1`: the “activity change, negative = growth inhibition” value was 4.88%. As to `CCC(C(=O)NC1CCCCC1)N(C(=O)c1snc(C(N)=O)c1N)c1ccc(OC)cc1OC` (stereo not given), the Potency was 23.1 µM (active). On the same count and under the same terms, for `COc1ccc(Cl)cc1NC(=O)COC(=O)C(CC(C)C)N1C(=O)C2CC=CCC2C1=O` (stereo not given) the value was 18.4 µM (active). With `COc1ccccc1C(=O)NCCC(=O)NN1C(=O)NC2(CCCCC2)C1=O`, the “activity change, negative = growth inhibition” value was -12%. Still for that read-out and setting: for `CCOc1ccccc1C1C(C(=O)OC)=CN(C)C=C1C(=O)OC` the value was -4.81%.

As for `O=C(Cc1ccccc1)N1CCN(S(=O)(=O)c2ccc([N+](=O)[O-])cc2)CC1`, the “activity change, negative = growth inhibition” value is -11.9%.
